Experimental data as given in PubChem BioAssay AID1224921 (Broad Institute, 2016).
The whole screen tested about 1,400 compounds, of which about 350 (25%) were called active. Not shown: some 2% with an inconclusive outcome. How the calls were made is not given here. Only a sample is shown. Entries with a potency or affinity are not part of this list.

assay: inhibitors of Clostridioides difficile proliferation – 4-point retest, confirmation (AID 1224921); details: Clostridioides difficile clinical isolate growth, OD600, 24 h, active compounds read low; at 30 µM unless noted;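 further: plate controls were DMSO wells for no effect and levofloxacin 16 µg/mL wells for full effect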

Max activity, inactive:
CCCC(=O)Nc1ccc2c(c1)C(=O)N(C)C[C@H](OC)[C@H](C)CN(Cc1ccc(F)cc1)[C@H](C)CO2 22.5%
CC(C)CC#Cc1ccc2c(c1)O[C@H](CN(C)Cc1ccc3c(c1)OCO3)[C@H](C)CN([C@H](C)CO)S2(=O)=O 43.6%
COc1ccccc1CNC(=O)C[C@@H]1C[C@@H]2c3cc(NC(=O)NC4CCCC4)ccc3O[C@@H]2[C@@H](CO)O1 -8.98% [at 1.8 µM]
C[C@H](CO)N1C[C@H](C)[C@H](CN(C)C(=O)NC2CCCCC2)Oc2cc(C#Cc3ccc(F)cc3)ccc2S1(=O)=O 14.3%
COc1cccc(-c2ccc3c(c2)O[C@H](CN(C)Cc2cccnc2)[C@@H](C)CN([C@@H](C)CO)S3(=O)=O)c1 21.5%
CO[C@@H]1CN(C)C(=O)c2ccc(NC(=O)NC(C)C)cc2OC[C@@H](C)N(C(=O)NC(C)C)C[C@@H]1C 16.7%
C[C@H]1CN([C@@H](C)CO)S(=O)(=O)c2ccc(C#CC3CCCC3)cc2O[C@H]1CN(C)C(=O)Cc1ccccc1 16.1%
CCCNC(=O)C[C@@H]1CC[C@H]2[C@H](COc3ccc(NC(=O)c4cccc(Cl)c4)cc3C(=O)N2C)O1 -10.6% [at 8 µM]
C=CCOC(=O)[C@H]1[C@@H]2C(=O)O[C@@H](c3ccccc3)[C@@H](c3ccccc3)N2[C@@H](c2ccc(OCCOC(=O)[C@H]3C[C@H]4C(=O)N5CCC[C@H]5C(=O)N4[C@H]3c3cccc(OCCO)c3)cc2)[C@]12C(=O)Nc1ccccc12 -23.8% [at 8 µM]
C[C@@H]1CN([C@@H](C)CO)S(=O)(=O)c2ccc(-c3cncnc3)cc2O[C@H]1CN(C)C(=O)CC1CC1 -11% [at 8 µM]
CN(C)CC(=O)N1[C@H](C#N)[C@@H](c2ccc(/C=C/c3ccccc3)cc2)[C@H]1CO 19.5%
CO[C@H]1CN(C)C(=O)c2ccc(NC(=O)c3ccccc3F)cc2OC[C@@H](C)N(CC2CC2)C[C@H]1C 9.45%
CCCNC(=O)Nc1ccc2c(c1)OC[C@@H](C)N(Cc1ccccc1)C[C@@H](C)[C@H](OC)CN(C)C2=O 40.4%
C[C@H](CO)N1C[C@H](C)[C@@H](CN(C)C(=O)c2ccccc2)OCCCC[C@H](C)Oc2ccc(NC(=O)Nc3cccc4ccccc34)cc2C1=O 39.2%
CNC[C@H]1OCCCC[C@@H](C)Oc2ccc(NC(=O)Nc3ccc(C(F)(F)F)cc3)cc2C(=O)N([C@@H](C)CO)C[C@H]1C 33.8% [at 8 µM]
C[C@@H]1CCCCO[C@@H](CN(C)S(=O)(=O)c2ccccc2)[C@@H](C)CN([C@H](C)CO)C(=O)c2cc(NC(=O)Nc3ccc(C(F)(F)F)cc3)ccc2O1 12.1% [at 8 µM]
CNC[C@@H]1OCCCC[C@@H](C)Oc2ccc(NC(=O)Nc3cccc4ccccc34)cc2C(=O)N([C@H](C)CO)C[C@H]1C 27.3%
CNC[C@@H]1OCCCC[C@H](C)Oc2ccc(NC(=O)Nc3ccc(C(F)(F)F)cc3)cc2C(=O)N([C@@H](C)CO)C[C@@H]1C 52.5% [at 8 µM]
CNC[C@@H]1Oc2ncc(-c3ccc(OC)cc3)cc2C(=O)N([C@@H](C)CO)C[C@@H]1C 20.8%
COc1cccc(-c2ccc3c(c2)O[C@@H](CN(C)Cc2cccnc2)[C@H](C)CN([C@@H](C)CO)S3(=O)=O)c1 12.1%
Cc1ccccc1-c1ccc2c(c1)O[C@H](CN(C)Cc1ccncc1)[C@H](C)CN([C@H](C)CO)S2(=O)=O 50.8%
CO[C@H]1CN(C)C(=O)c2cc(NS(=O)(=O)c3ccc(Cl)cc3)ccc2OC[C@H](C)N(C(=O)NC(C)C)C[C@@H]1C -13.3% [at 8 µM]
O=C(C[C@@H]1C[C@@H]2c3cc(NC(=O)Nc4ccc(C(F)(F)F)cc4)ccc3O[C@@H]2[C@H](CO)O1)NC1CCCCC1 -10.2% [at 0.5 µM]
N#C[C@@H]1[C@@H](c2ccc(/C=C/c3ccccc3)cc2)[C@@H](CO)N1C(=O)C1CC1 27%
C[C@@H]1CN([C@@H](C)CO)C(=O)c2c(c3ccccc3n2C)-c2ccccc2CO[C@@H]1CN(C)C(=O)c1ccncc1 29.1%
COc1ccc(CN(C)C[C@@H]2OCCCC[C@H](C)Oc3ccc(NC(=O)Nc4ccc5c(c4)OCO5)cc3C(=O)N([C@H](C)CO)C[C@@H]2C)cc1 14.8%
CCCC(=O)Nc1ccc2c(c1)OC[C@@H](C)N(C(=O)c1ccccc1F)C[C@@H](C)[C@@H](OC)CN(C)C2=O 9.79%
Cc1ccccc1-c1ccc2c(c1)O[C@@H](CN(C)Cc1ccncc1)[C@H](C)CN([C@H](C)CO)S2(=O)=O 48.1%
CCCN(C)C[C@H]1OCCCC[C@H](C)Oc2ccc(NC(=O)Nc3ccc4c(c3)OCO4)cc2C(=O)N([C@@H](C)CO)C[C@@H]1C 8.67%
CCCN(C)C[C@H]1OCCCC[C@H](C)Oc2ccc(NC(=O)Nc3ccc(C(F)(F)F)cc3)cc2C(=O)N([C@@H](C)CO)C[C@H]1C 28.8% [at 8 µM]
CCCN(C)C[C@H]1OCCCC[C@@H](C)Oc2ccc(NC(=O)Nc3ccc(C(F)(F)F)cc3)cc2C(=O)N([C@H](C)CO)C[C@H]1C -43.7%
CCCN(C)C[C@@H]1OCCCC[C@@H](C)Oc2ccc(NC(=O)Nc3ccc(C(F)(F)F)cc3)cc2C(=O)N([C@H](C)CO)C[C@@H]1C 16.3% [at 8 µM]
CC(C)NC(=O)N[C@@H]1CC[C@H](CC(=O)NCCCN(C)C)O[C@@H]1CO -13.1%
C[C@@H]1CN([C@H](C)CO)S(=O)(=O)c2ccc(C#CC3CCCC3)cc2O[C@@H]1CN(C)Cc1cccnc1 27.7%
CCCC#Cc1ccc2c(c1)O[C@@H](CN(C)Cc1ccncc1)[C@@H](C)CN([C@@H](C)CO)S2(=O)=O -13.3% [at 8 µM]
CO[C@@H]1CN(C)C(=O)c2cc(NC(=O)c3cnccn3)ccc2OC[C@@H](C)N(CCC(F)(F)F)C[C@H]1C -9.07% [at 35 µM]
CCCNC(=O)Nc1ccc2c(c1)OC[C@H](C)N(Cc1ccccc1)C[C@@H](C)[C@@H](OC)CN(C)C2=O 27.8% [at 8 µM]
CNC[C@H]1Oc2ncc(-c3ccc(OC)cc3)cc2C(=O)N([C@H](C)CO)C[C@@H]1C 27.6%
CO[C@H]1CN(C)C(=O)c2cc(NC(=O)c3ccccc3)ccc2OC[C@H](C)N(C)C[C@H]1C -10.6% [at 1.95 µM]
CO[C@H]1CN(C)C(=O)c2ccc(NS(=O)(=O)c3ccccc3C)cc2OC[C@@H](C)N(S(C)(=O)=O)C[C@@H]1C 15%
C[C@@H]1CN([C@@H](C)CO)S(=O)(=O)c2ccc(C#CC3CCCC3)cc2O[C@@H]1CN(C)Cc1cccnc1 -18.2% [at 1.95 µM]
C[C@@H]1CCCCO[C@@H](CN(C)Cc2ccccc2)[C@H](C)CN([C@@H](C)CO)C(=O)c2cc(NC(=O)Nc3ccc(C(F)(F)F)cc3)ccc2O1 26.5% [at 1.95 µM]
C[C@@H]1CCCCO[C@H](CN(C)Cc2ccccc2)[C@@H](C)CN([C@H](C)CO)C(=O)c2cc(NC(=O)Nc3ccc(C(F)(F)F)cc3)ccc2O1 19.2% [at 8 µM]
CO[C@@H]1CN(C)C(=O)c2cc(NC(=O)NC3CCCCC3)ccc2OC[C@@H](C)N(CCc2ccccc2)C[C@@H]1C 17.7% [at 8 µM]
C[C@H](CO)N1C[C@H](C)[C@H](CN(C)Cc2ccc(-c3ccccc3)cc2)Oc2ncc(C#C[C@@H](C)O)cc2C1=O 17.2%
CO[C@@H]1CN(C)C(=O)c2ccc(NC(=O)c3ccc(Oc4ccccc4)cc3)cc2OC[C@@H](C)NC[C@H]1C -19.3% [at 2.1 µM]
CC(C)CC#Cc1ccc2c(c1)O[C@@H](CN(C)Cc1cccnc1)[C@@H](C)CN([C@H](C)CO)S2(=O)=O 41.2%
C[C@@H]1CCCCO[C@H](CN(C)Cc2ccccc2)[C@H](C)CN([C@@H](C)CO)C(=O)c2cc(NC(=O)Nc3ccc(C(F)(F)F)cc3)ccc2O1 26.5% [at 1.95 µM]
C[C@H](CO)N1C[C@H](C)[C@H](CN(C)Cc2ccccc2)OCCCC[C@H](C)Oc2ccc(NC(=O)Nc3ccc(F)cc3)cc2C1=O 37.9%
CC(C)C#Cc1ccc2c(c1)O[C@H](CN(C)Cc1ccncc1)[C@H](C)CN([C@H](C)CO)S2(=O)=O 8.71%
CCCNC(=O)Nc1ccc2c(c1)C(=O)N(C)C[C@H](OC)[C@@H](C)CN(Cc1ccccc1)[C@H](C)CO2 17.2%
COc1ccc(NC(=O)Nc2cccc3c2O[C@@H](CN(C)C(=O)NC2CCCCC2)[C@H](C)CN([C@H](C)CO)C3=O)cc1 7.41%
O=C(C[C@@H]1C[C@@H]2c3cc(NC(=O)CC4CC4)ccc3O[C@@H]2[C@H](CO)O1)NCCc1ccccc1 -14.8%
CCC(=O)Nc1ccc2c(c1)C(=O)N(C)[C@@H]1CC[C@H](CC(=O)NCc3ccc(OC)cc3)O[C@@H]1CO2 -3.51% [at 1.95 µM]
CC(C)NC(=O)N(C)C[C@H]1Oc2cc(C#Cc3ccc(F)cc3)ccc2S(=O)(=O)N([C@@H](C)CO)C[C@@H]1C 24.4%
